# This is one part of a sample in which hits are shown more often than they occur.
# Pf Dd2 inh: Plasmodium falciparum Dd2 growth inhibition; P. falciparum Dd2 growth, SYBR Green, 72 h; Potency, µM (highest dose often 28.9 µM), for inactives: at the highest dose activity, negative = inhibition, hits mostly inhibitors; 4.3% of 120,000 active; active = well fitted inhibition curve with a large enough effect;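 note: plate controls were DMSO vehicle for no effect and reference drug for full effect; nearly all actives have a fitted effect of over 65% in size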
#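 Readout: SYBR Green fluorescence, 485 nm excitation, 535 nm emission, after ~16 h lysis at 37C. Before that, Dd2-infected red cells (2.5% hematocrit) grew 72 h with compound, 29 uM top final concentration.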
# The depositor's hits bear a star; i = inactive; [ ] = dose if it differs, or a comment. Potency is the fitted concentration of half-maximal effect.
SMILES,Pf Dd2 inh
COc1cc(NC(=O)CSc2ncccc2C(=O)OC(C)C)cc(OC)c1,1%
CCc1ccc(CNC(=O)c2ccc(-n3c(C)cc4c3CCC(C)C4)cc2)cc1 (centres undefined),13µM*
O=C(Cc1ccc(F)cc1)N1CCC(c2nc3c(nnn3Cc3ccc(Cl)cc3)c(=O)[nH]2)CC1,14µM*
Cc1cccc(NC(=O)Cn2nc3n(c2=O)CCCCC3)c1,27%
COc1ccccc1C(=O)N1CCC(Cc2nc(-c3ccc(F)cc3)no2)CC1,i
Cc1ccc(CN[C@@H]2CO[C@H](CNS(=O)(=O)c3ccc(C)cc3)[C@H]2O)cc1,i
COc1ccc([C@H]2C[C@@H](O)[C@@H](O)[C@@H]2NCc2ccccc2)cc1,-1%[44.1 µM]
CS(=O)(=O)N1CCC(CC(=O)NCCCN2CCc3ccccc3C2)C1 (centres undefined),-28%
O=C(CCc1ccccc1)N1CCc2c([nH]c3ccccc23)C1c1ccc(F)cc1 (centres undefined),11µM*
O=Cc1ccccc1-c1ccc(F)cc1F,10%[44.1 µM]
CC1CCc2nc(NC(=O)COc3ccc(C(C)(C)C)cc3)sc2C1 (centres undefined),72%
Cc1noc2c(N3CCOCC3)cc(-c3ccsc3)nc12,-9%[44.1 µM]
O=C1NCCN1C1CCN(Cc2ccccc2)CC1,-4%[44.1 µM]
CCN(CC)C(=O)CSc1nc(-c2ccc(C)cc2)nc2c1Cc1c(CO)cnc(C)c1O2,10µM*
Cc1ccc(Cn2c(C3CCN(C(=O)c4ccc(C)s4)CC3)n[nH]c2=O)cc1,11µM*
O=C(NCC1CC1)c1cccc(OC2CN(Cc3ccc(OC(F)(F)F)cc3)C2)c1,8.9µM*
Cc1ccc(-c2cn3c(n2)sc2cc(C(=O)NCCCN4CCCCC4)ccc23)cc1,2.5µM*
O=C1CC(c2ccccc2)N(C(=O)CNC(=O)C2CCOCC2)CCCCCN1 (centres undefined),23%
O=C(c1ccc(F)cc1)N1CCCC(c2noc(COc3ccccc3)n2)C1 (centres undefined),-3%
CC(O)CCNS(=O)(=O)c1ccc2c(c1)CN(C(=O)c1ccon1)CC2 (centres undefined),8%
CSc1ccc(-c2noc(-c3nnn4c3COC(c3ccc(Cl)cc3)C4)n2)cc1 (centres undefined),i
O=C(c1cnccn1)N1CCC(Nc2cccnc2)C1 (centres undefined),63%[5.79 µM]
Cc1nc(CC2CCN(c3nccc(-c4cccnc4)n3)CC2)no1,-12%
OC1CN(Cc2ccccc2)CCN(Cc2ccc3[nH]ccc3c2)C1 (centres undefined),-19%
CC(C)(C)C1CCc2nc(NC(=O)COc3ccccc3[N+](=O)[O-])sc2C1 (centres undefined),i
SMILES,Pf Dd2 inh
CC(=O)Nc1cccc2ccc(OCc3nnc(C(=O)N4CCC[C@@H]4c4ccc(Br)cc4)n3Cc3ccccc3)cc12,11µM*
COCCNC(=O)[C@H]1C[C@H](Oc2ccccc2)CN1C(=O)NCCc1ccccc1,i
CS(=O)(=O)N1CCc2ccc(C(=O)N3CCN(Cc4ccc5c(c4)OCO5)CC3)cc21,-3%
Cn1cc(CNS(=O)(=O)c2cccc(C(=O)NCC3CCOC3)c2)cn1 (centres undefined),3%
COc1ccc(C2C(C(=O)Nc3cccnc3)=C(C)Nc3nc(-c4ccccc4)nn32)cc1OC (centres undefined),-15%
O=C1Nc2cc(Cl)ccc2C(=O)N2CC[C@H](NS(=O)(=O)c3cccs3)[C@@H]12,i
CN(C)C[C@H]1O[C@@H](CO)[C@@H](O)[C@H]1N1CCN(c2cccc(C(F)(F)F)c2)CC1,i
CNC(=O)[C@@H]1CN(Cc2ccccc2OC(F)(F)F)C[C@H]1CO,6%
COc1ccc(-c2[nH]nc3nc(-c4cc(OC)c(OC)c(OC)c4)cc(C(=O)O)c23)cc1,-15%
CCc1ccc(-c2cn3c(n2)sc2cc(C(=O)NCC(C)c4ccccc4)ccc23)cc1 (centres undefined),-1%
CN1C(=O)CO[C@H]2CN(C(=O)c3ccccn3)C[C@H]21,-18%[44.1 µM]
COc1ccc(-c2nn(-c3ccccc3)cc2CN2CCC(F)CC2)c(F)c1,11µM*
COc1ccc(CNC(=O)C[C@@H]2CCNC[C@@H]2Cc2cc(-c3ccc(F)cc3)on2)cc1,-2%
N#Cc1ccc(CN2CCC3(CC(c4cccc(C(F)(F)F)c4)=NO3)C2)cc1 (centres undefined),-18%
